# In the supplement of paper PMC6607015:
# Structures can show the parent of a compound that is named as a salt.
# Experiments:
# Settings in all cases: compound concentration in added solution (µM; 5 µl added to 20 µl cells): 10; 18 h
# A431 [1] = assay: LBPA endosome anti-LBPA integrated intensity (sum per cell), Z-score; higher = more LBPA staining
# In short: (§1)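 Duplicate 384-well imaging plates were prepared with 5 µl of 10 µM compound solution per well, and 3,500 HeLa MZ or A431 cells in 20 µl were added on top. Following 18 h of incubation and fixation in 4% PFA, cells received 6C4 anti-LBPA antibody, filipin, propidium iodide and CellTracker green. Four images per well at 20× were segmented in MetaXpress to yield per-cell integrated LBPA or filipin intensity, whole-cell or within LBPA endosomes. These intensities are reported as Z-scores normalised in AcuityXpress.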
# HeLa MZ [2] = assay: as above
# In short: as §1
# A431 [3] = assay: whole-cell filipin (free cholesterol) integrated intensity, Z-score; higher = more cholesterol staining
# In short: as §1
# HeLa MZ [4] = assay: as above
# In short: as §1
# A431 [5] = assay: filipin (cholesterol) integrated intensity within LBPA endosomes, Z-score; higher = more cholesterol in LBPA endosomes
# In short: as §1
# HeLa MZ [6] = assay: as above
# In short: as §1
SMILES,LBPA endosome anti-LBPA integrated intensity (z-score) (A431 [1]),LBPA endosome anti-LBPA integrated intensity (z-score) (HeLa MZ [2]),whole-cell filipin (z-score) (A431 [3]),whole-cell filipin (z-score) (HeLa MZ [4]),filipin (z-score) (A431 [5]),filipin (z-score) (HeLa MZ [6])
CC1CC(OC(=O)c2ccccc2O)CC(C)(C)C1 (configuration not stated) [Homosalate],-0.265,-0.48,-0.0483,0.0325,-0.434,-0.566
CCN(CC)CCNC(=O)c1cc(Br)c(N)cc1OC [Bromopride],-0.305,0.899,-0.269,0.199,-0.333,0.158
O=C(CCNNC(=O)c1ccncc1)NCc1ccccc1 [Nialamide],-0.371,0.29,-0.078,-0.132,-0.403,-0.566
CC(=O)[C@H]1CC[C@H]2[C@@H]3C=CC4=CC(=O)CC[C@@]4(C)[C@@H]3CC[C@]12C [Dydrogesterone],1.19,1.12,0.649,0.0624,0.655,-0.0901
NCCc1cc[nH]n1 [Betazole hydrochloride],-0.528,0.0261,-0.472,-0.657,-0.476,-0.51
CNCCC=C1c2ccccc2C=Cc2ccccc21 [Norcyclobenzaprine],3.26,2.08,1.91,1.02,3.06,3.6
S=c1[nH]cnc2nc[nH]c12 [Mercaptopurine],-0.731,-1.06,-0.622,-1.37,-0.742,-0.984
Cc1onc(-c2c(F)cccc2Cl)c1C(=O)N[C@@H]1C(=O)N2[C@@H]1SC(C)(C)[C@@H]2C(=O)O [Flucloxacillin sodium],-0.384,0.147,-0.112,-0.558,-0.348,-0.62
CN1CCN(CCCN2c3ccccc3Sc3ccc(S(=O)(=O)N(C)C)cc32)CC1 [Thioproperazine dimesylate],2.72,1.97,0.546,-0.109,2.28,2.33
CC(=O)O[C@H]1C[C@@H]2CC[C@@H]3[C@H](CC[C@@]4(C)[C@H]3C[C@H]([N+]3(C)CCCCC3)[C@@H]4OC(C)=O)[C@@]2(C)C[C@@H]1N1CCCCC1 [Vecuronium bromide],-0.413,0.00655,0.0669,-0.181,-0.445,-0.215
CCCCc1nc(Cl)c(CO)n1Cc1ccc(-c2ccccc2-c2nnn[nH]2)cc1 [Losartan],-0.107,-0.132,0.421,-0.132,-0.313,-0.537
CN1Cc2c(N)cccc2C(c2ccccc2)C1 (configuration not stated) [Nomifensine maleate],-0.419,0.114,-0.627,-0.396,-0.47,-0.516
O=C(O)COCCN1CCN(C(c2ccccc2)c2ccc(Cl)cc2)CC1 (configuration not stated) [Cetirizine dihydrochloride],-0.494,-0.434,-0.716,-0.836,-0.508,-0.525
COc1ccc(C2CNC(=O)C2)cc1OC1CCCC1 (configuration not stated) [Rolipram],-0.493,-0.432,-0.586,-0.445,-0.453,-0.525
CC(=O)SCC(Cc1ccccc1)C(=O)NCC(=O)OCc1ccccc1 (configuration not stated) [Racecadotril],-0.747,-1.18,-0.139,-0.415,-0.589,-0.468
COc1ccc2cc([C@@H](C)C(=O)O)ccc2c1 [(R) -Naproxen sodium salt],-0.646,-1.68,-0.677,-0.633,-0.535,-0.58
CCC(Cc1c(I)cc(I)c(N)c1I)C(=O)O (configuration not stated) [Iopanoic acid],-0.521,-0.571,-0.348,-0.587,-0.484,-0.466
N=C(NCCCCCCNC(=N)NC(=N)Nc1ccc(Cl)cc1)NC(=N)Nc1ccc(Cl)cc1 [Chlorhexidine],-0.526,-0.794,-1.08,-1.91,-0.271,-0.107
C[C@]12CC[C@@H]3c4ccc(OS(=O)(=O)O)cc4CC[C@H]3[C@@H]1CCC2=O [Estropipate],-0.486,-0.706,-0.265,-0.499,-0.418,-0.5
C[N+]1(C)CCC(OC(=O)C(O)(c2ccccc2)C2CCCC2)C1 (configuration not stated) [Glycopyrrolate],-0.432,-0.329,-0.296,-0.075,-0.498,-0.443
CCCCOc1cc(C(=O)OCCN(CC)CC)ccc1N [Benoxinate hydrochloride],1.79,1.63,0.624,-0.0981,0.826,0.624
CC(C(=O)O)c1ccc(N2Cc3ccccc3C2=O)cc1 (configuration not stated) [Indoprofen],-0.353,0.541,-0.0864,0.103,-0.445,-0.482
